In PubChem BioAssay (Tox21) one finds outcome data, which are given here for 24 compounds.

The source made the active and inactive calls. The call rests on the fitted dose curve; in most records, active means well fitted curve in the direction sought with a large enough effect in the repeat runs; inconclusive means weak or mixed curves; inactive means flat fitted curve, though single readings scatter.

A short description of the assay: qHTS assay to test for compound auto fluorescence at 460 nm (blue) in HepG2 cells (AID 720687). The following applies: autofluorescence 405/460 nm, 1 h; series mostly up to 91.3 µM. In outline: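 HepG2 cells in MEM with 10% FBS, attached overnight at 37 C, were exposed to compound or DMSO for 1 hr at 37 C, 5% CO2. Blue fluorescence was read at 405/460 nm, with triamterene as reference fluorophore.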
(In qHTS, concentration-response curves come from the screen itself.)
As to `FC(F)(F)c1ccccc1`, the compound was classed as inactive.

For the compound `Cc1ccc([N+](=O)[O-])cc1Cl`, the compound was classed as inactive.

For the compound `NC(=O)Cc1cccc(C(=O)c2ccccc2)c1N`, the compound was classed as inactive.

In the case of `CN(C)CC[C@@H](c1ccc(Cl)cc1)c1ccccn1`, the call was inactive.

On to `CCOc1ccc(NC(N)=O)cc1`, for which the result was inactive.

On to `C1CCOC1`, for which the compound was called inactive.

As for `C=C(C)C(=O)OCCOP(=O)(O)O`, the call was inactive.

Turning to `C=Cc1ccccc1`, the call was inactive.

For the compound `CC/C=C\CCOC(=O)CCCCC`, the call was inactive.

Regarding `CC1CN(c2ccccc2)NC1=O` (centres undefined), the outcome was inactive.

In the case of `Cc1c(C(=O)NCCO)[n+](=O)c2ccccc2n1[O-]`, the compound was classed as inactive.

Consider `Cc1cc(S(=O)(=O)O)c(N)cc1Cl`, for which the result was inactive.

Turning to `NC1=NCC2c3ccccc3Cc3ccccc3N12` (centres undefined), the result was inactive.

For `CCc1nnc(NS(=O)(=O)c2ccc(N)cc2)s1`, the compound was called inactive.

With `COc1ccc(Nc2ccc(OC)cc2)cc1`, the call was inactive.

As for `O=C(O[C@@H](C(=O)O)[C@@H](OC(=O)c1ccccc1)C(=O)O)c1ccccc1`, the outcome was inactive.

Turning to `CCCCC(=O)O[C@]1(C(=O)CO)[C@H](C)C[C@H]2[C@@H]3CCC4=CC(=O)C=C[C@]4(C)[C@@]3(F)[C@@H](O)C[C@@]21C`, the compound was called inactive.

For the compound `NNS(=O)(=O)c1ccc(Oc2ccc(S(=O)(=O)NN)cc2)cc1`, the call was inactive.

Take `CCN(CC)C(=O)N(CC)CC`: the result was inactive.

For the compound `Cc1ccsc1C(=CCCN1CCC[C@@H](C(=O)O)C1)c1sccc1C`, the outcome was inactive.

Take `CN1CCN(c2c(F)cc3c(=O)c(C(=O)O)cn4c3c2SCC4)CC1`: the result was inactive.

`CC(C)(C)C1CCCCC1=O` (centres undefined): the result was inactive.

Consider `CC(=O)Nc1ccc(C)c(Cl)c1`, for which the result was inactive.

For the compound `CC(C)C(=O)OCC(C)(C)C(O)C(C)C` (centres undefined), the outcome was inactive.
